# Test results from the supplement of paper PMC6555819.
# Assays:
# Experiment in all cases: PBM binding z-score (relative to random genomic background probes); higher = stronger binding; sequences stand for … in GC…GCGATTGACAGCGTAGAATGAAGG
# [1] = system: FXR:RXRa (NR concentration 270 nM, RXRa partner concentration 90 nM)
# Outline: (§1)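 Antibodies against each partner of ligand-free nuclear receptor dimers (one per run) detected binding on custom Agilent 4×180K protein-binding microarrays after 1 h incubation. The double-stranded probes had 34-nt variable regions carrying direct-repeat seeds, single-nucleotide variants, half-site ablations and random human genomic background sequences. Binding z-scores, from regression-normalized fluorescence, use the random background probes as reference.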
# [2] = system: LXRa:RXRa (NR concentration 270 nM, RXRa partner concentration 90 nM)
# Outline: as §1
# [3] = system: LXRa homodimer (NR concentration 270 nM)
# Outline: as §1
# [4] = system: LXRb:RXRa (NR concentration 270 nM, RXRa partner concentration 90 nM)
# Outline: as §1
# [5] = system: LXRb homodimer (NR concentration 270 nM)
# Outline: as §1
# [6] = system: PPARa:RXRa (NR concentration 270 nM, RXRa partner concentration 90 nM)
# Outline: as §1
# [7] = system: PPARg:RXRa (NR concentration 180 nM, RXRa partner concentration 90 nM)
# Outline: as §1
# [8] = system: PPARg:RXRa 270nM:90nM, anti-RXR (NR concentration 270 nM, RXRa partner concentration 90 nM)
# Outline: as §1
# [9] = system: PPARg:RXRa 30nM:10nM, anti-RXR (NR concentration 30 nM, RXRa partner concentration 10 nM)
# Outline: as §1
# [10] = system: PPARg:RXRa 90nM:30nM, anti-RXR (NR concentration 90 nM, RXRa partner concentration 30 nM)
# Outline: as §1
Sequence,PBM binding z-score [1],PBM binding z-score [2],PBM binding z-score [3],PBM binding z-score [4],PBM binding z-score [5],PBM binding z-score [6],PBM binding z-score [7],PBM binding z-score [8],PBM binding z-score [9],PBM binding z-score [10]
ATCGAAAGGTCGAGGTCAGTATAGAGAAAGGGAA,5.77,4.62,1.15,4.12,1.14,5.3,4.76,5.12,2.04,4.08
CGTCCAAGGTCATAGGAGGTCAGTTAAGACAGAT,7.74,7.74,5.66,6.32,1.11,5.68,5.84,5.96,2.29,4.5
ACTAGCAGGCCAAGGGCCACTCAAGATTAGTCCG,-0.56,-0.559,-0.856,-1,-1.27,0.699,2.13,3.13,1.28,2.51
GCTGACAGGTGAAACGCAGGTAACTCAGGGTGGC,-0.217,0.213,-0.763,-0.392,-0.869,0.868,0.373,-0.307,-0.779,-0.533
AATCCAGGGTCATCGTAGGCCAGAGTACGCACAG,7.58,6.18,1.65,4.8,0.807,5.75,6.7,6.07,3.18,4.59
GCGACTGGGGCATCAGCACGTTACCATAACTTAA,-0.278,-0.417,-0.429,0.31,-0.932,0.476,0.927,0.64,-0.0937,0.15
TTACCAACGTGAAAGGTCGTTGATGCACGCCTTG,1.28,1.48,0.436,1.66,-0.169,2.84,2.46,4.26,2.49,4.17
GCTTGTAGATCAAGGTTACGAAAGACTAAGCTAA,0.195,1.01,-0.347,0.883,-0.378,1.97,0.804,1.64,0.408,1.13
ACAGACAGGAGATGAAGGTAACTCAGGCTATCAT,0.323,0.193,0.173,0.229,0.489,0.00739,0.816,0.278,0.594,0.135
CGAACTTGGTCAAGGACAGTGAATCTCCGCACGC,0.162,-0.375,-0.73,-0.622,-1.03,-0.114,0.382,0.0325,-0.999,-0.567
ATCGATAGGTCGAAGGTGAGTATACCCACCCGAA,0.952,0.85,-0.301,0.557,-0.268,2.9,4.53,5.41,3.58,5.43
CCTAGTTGGTCATGGTCACACACGCTATAGGTAC,-0.0474,0.0849,0.431,0.71,0.175,0.348,1.04,0.761,0.167,0.467
ATCGAAAAGTCGAGGTGAGTATAGAGAAAGGGAA,0.304,0.67,-0.216,-0.238,-0.0548,0.326,0.344,-0.139,0.203,-0.312
CCGAGTAGGTTATGGGTCATTCAGGCAACGGTGA,2.41,2.13,0.794,2.57,0.212,4.37,7.07,6.9,5.78,6.93
TCTATTAGTTAAAGGGCAACCGACGAGTCCGTTT,0.559,1.45,0.826,1.12,0.427,1.87,1.12,3.36,3.9,3.45
GCATATAGGTAATACAAGGAGAAAGTCCGATTGT,0.156,-0.0258,-0.258,-0.357,-0.633,0.37,1.06,0.421,0.217,0.104
AGAATGAGGTTACGATCAGGGAAACAGAATACAT,1.98,1.94,-0.122,1.75,-0.632,3.9,2.97,2.65,1.2,2.18
CCTACTGGGCCAAAGCTCATTGATTCCAATGCTC,-0.596,-0.522,-0.451,-0.576,-0.796,1.48,2.63,4.26,2.45,3.85
GCAGACAGGTGAAAGGCAGGTAACTCAGGGTGGC,0.0647,0.0817,-0.103,-0.00398,-0.276,0.899,0.826,0.901,-0.278,0.391
